About 83,000 compounds went through this panel and 20% of them were active in at least one assay; those are over-represented in the sample as a whole.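 Activity criterion: percent growth below 10, measured after cells in 96-well plates were exposed to a single compound concentration for 48 hours.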 A number with no mark means an inactive call. Activity calls are given as the source filed them.
What was measured:
Assay in all cases: NCI-60 one-dose screen, 48 h (100 = growth as untreated, 0 = no growth, -100 = all killed)
EKVX NSCLC = conditions: 10 µM
SN12C renal = conditions: 10 µM
UO-31 renal = conditions: 10 µM
TK-10 renal = conditions: 10 µM unless noted
ACHN renal = conditions: 10 µM
CAKI-1 renal = conditions: 10 µM
A498 renal = conditions: 10 µM
CCRF-CEM leukemia = conditions: 10 µM
MOLT-4 leukemia = conditions: 10 µM
SK-MEL-2 melanoma = conditions: 10 µM

| Structure (SMILES) | growth (EKVX NSCLC) | growth (SN12C renal) | growth (UO-31 renal) | growth (TK-10 renal) | growth (ACHN renal) | growth (CAKI-1 renal) | growth (A498 renal) | growth (CCRF-CEM leukemia) | growth (MOLT-4 leukemia) | growth (SK-MEL-2 melanoma) [%] |
| --- | --- | --- | --- | --- | --- | --- | --- | --- | --- | --- |
| C=CC(=O)OCCCCCCCC | 111% | 103% | 88.4% | 140% | 101% | 97.6% | 89.8% | 83% | 89.9% |  |
| Cc1cc(C)c(N)c(S(=O)(=O)O)c1 | 101% | 97.7% | 76.2% | 105% | 96.6% | 91.3% | 142% | 86% | 113% |  |
| O=C(O)c1cccc([N+](=O)[O-])c1O |  | 102% | 86.1% |  | 104% | 99% | 109% | 100% | 99.5% | 118 |
| CC(C)(C)c1cc(O)c(C(C)(C)C)cc1O |  | 87.4% | 90.3% |  | 92.4% | 84.4% | 58.5% | 80.4% | 73.2% | 86.6 |
| COc1cc([C@@H]2c3cc4c(cc3[C@H](O)[C@H]3COC(=O)[C@H]23)OCO4)cc(OC)c1OC | 38.8% | 32.9% | 48.2% | 51.4% | 34.6% | 26.9% | -10.2% (active) | 6.58% (active) | -6.06% (active) |  |
| CN(C)/N=C/c1ccccc1O |  | 97.7% | 92.3% |  | 97.6% | 96.1% | 94.5% | 100% | 95.9% | 90.3 |
| CCO/C=C1\SC(=S)N(c2cccc(C)c2)C1=O |  | 106% | 79.3% | 98.9% | 106% | 101% | 113% |  | 95.7% | 110 |
| CCC/C=C(\C)C(C)(C#N)C(=O)OCC (stereo unspecified) |  |  | 100% | 108% | 106% | 92.3% | 98.9% | 90.4% | 104% | 105 |
| CC1Cc2ccccc2O1 (stereo unspecified) | 122% | 106% | 90.6% | 129% | 101% | 102% | 115% | 112% | 105% |  |
| CCOc1ccc2[nH]c(=S)sc2c1 | 96.2% | 102% | 88% | 103% | 111% | 100% | 94% | 98.3% | 86.7% |  |
| O=C1C=CC(=O)N1c1ccc(I)cc1Cl |  | 101% | 94% |  | 104% |  | 99.1% | 85.9% | 128% | 114 |
| CC1NC(=O)NC1CCCCCC(=O)O (stereo unspecified) |  | 105% |  | 100% | 101% |  | 87.8% | 2.23% (active) | 118% | 103 |
| COc1ccc2c(NCCCCCCCCNc3c4ccccc4nc4cc(OC)ccc34)c3ccccc3nc2c1 | -79.6% (active) | -92.7% (active) | -76.2% (active) | -72.9% (active) | -100% (active) | -100% (active) | -88.6% (active) | -42.4% (active) | -85.7% (active) |  |
| C/C(=C\c1cc(Cl)ccc1OCC(=O)O)[N+](=O)[O-] | 98.2% | 122% | 90.5% | 116% | 106% | 93.2% | 144% | 80.1% | 96.9% |  |
| CN(C)C(C)(C)CC(C)(C)C | 95.8% | 98.3% | 76.7% | 143% | 100% | 101% | 110% | 89.8% | 95.1% |  |
| O=C(O)CCCc1ccccc1 | 116% | 101% | 94.9% | 98.9% | 108% | 108% | 121% | 102% | 98.4% |  |
| O=c1c2ccccc2c(Br)c(Br)c2ccccc12 | 105% | 96.8% | -35.2% (active) | 23.6% | 53.7% | 56.5% | 113% | 30.7% | 53.6% |  |
| O=C(CN1CCNCC1)N1CCOCC1 | 107% | 104% | 84.6% | 110% | 110% | 101% | 116% | 100% | 81.6% |  |
| COc1cc(/C=C(\C#N)C(=O)c2ccccc2)ccc1OCc1ccccc1 | 107% | 102% | 79.7% | 109% | 102% | 96.5% | 87.9% | -32.5% (active) | 106% |  |
| N=c1c(C(=O)OCc2ccccc2)ncc(CCl)n1O | 101% | 88.6% | 83.5% | 106% | 94.6% | 92.2% | 103% | 94% | 97.8% |  |
| NC(=S)CN1CCOCC1 | 112% | 103% | 88% | 99.3% | 103% | 95.6% | 89.9% | -25.8% (active) | 32.3% |  |
| C=CCNc1nnc(C)s1 | 109% | 95.6% | 81.1% | 123% | 96.7% | 119% | 123% | 105% | 168% |  |
| Cc1nc2c(ccc3ccccc32)s1 | 110% | 107% | 96.9% | 119% | 111% | 103% | 115% | 85.7% | 103% |  |
| COC(=O)/C=C1\Sc2cc(F)ccc2NC1=O | 88.2% | 116% | 101% | 139% | 111% | 60.9% | 126% | 87.9% | 92.3% |  |
| NC(=O)N/N=C\c1ccco1 | 119% | 98.4% | 94.7% | 100% | 111% | 108% | 117% | 102% | 101% |  |
